This passage reports AC50 and outcome results from PubChem BioAssay (EPA / NIEHS).

A short description of experiment [1]: ATG_PBREM_CIS: Attagene CIS-FACTORIAL HepG2 Assay for human Phenobarbital-responsive Enhancer Module (PBREM) (AID 2282955). Particulars: HepG2 PBREM cis-reporter, Attagene multiplexed transcription; actives raise or lower the signal. In a few lines:
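Endogenous transcription factors in human liver HepG2 cells drive a PBREM cis-element reporter, whose transcript level after 24 h treatment is quantified by RT-PCR with capillary electrophoresis; activity fitted in both directions against DMSO.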

The target of experiment [2] is Paired box protein Pax-6 (Homo sapiens) (UniProt P26367). Nature of the experiment: ATG_Pax6_CIS: Attagene CIS-FACTORIAL HepG2 Assay for human Paired Box 6 (PAX6) (AID 2282956). Conditions: HepG2 CIS-FACTORIAL PAX6 reporter transcription, RNA readout; actives raise or lower the signal. A digest of the protocol: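 HepG2 cells transiently transfected with multiplexed cis-promoter reporter units (endogenous TF activity) were dosed for 24 h. Reporter mRNA was quantified by RT-PCR, 6-FAM labeling, HpaI digestion and capillary electrophoresis; bidirectional fitting versus DMSO baseline.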

Experiment [3] can be described thus: ATG_PXRE_CIS: Attagene CIS-FACTORIAL HepG2 Assay for human Pregnane X Receptor Element (PXRE) (AID 2282957). Particulars: HepG2 Attagene CIS-FACTORIAL PXRE reporter, mRNA; actives raise or lower the signal. A digest of the protocol: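 Multiplexed cis-reporter assay in transiently transfected human HepG2 cells; 24 h chemical exposure. Reporter transcripts quantified by RT-PCR with fluorescent labeling and capillary electrophoresis.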

A short description of experiment [4]: ATG_RORE_CIS: Attagene CIS-FACTORIAL HepG2 Assay for human RAR-related Orphan Receptor Element (RORE) (AID 2282959). Particulars: HepG2 Attagene cis-factorial RORE reporter, mRNA; actives raise or lower the signal. A digest of the protocol:
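Transient MRTU transfection of human HepG2 liver cells (FuGene 6); 24 h compound exposure; TriZol RNA, oligo(dT) RT, PCR, FAM labeling, HpaI cut, CE fragment analysis. DMSO = negative control/baseline.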

Experiment [5] has as its target Transcription factor Sp1 (Homo sapiens) (UniProt P08047). Nature of the experiment: ATG_Sp1_CIS: Attagene CIS-FACTORIAL HepG2 Assay for human Specificity Protein 1 (Sp1) (AID 2282961). Particulars: HepG2 Sp1 cis-reporter transcription, actives raise or lower the signal. A digest of the protocol: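 Transient MRTU-transfected HepG2, 24 h compound exposure. Total RNA → oligo(dT) RT → PCR of reporter → 6-FAM primer extension → HpaI digest → CE. Endpoint fitted both directions vs DMSO.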

Experiment [6] is described as follows: ATG_SREBP_CIS: Attagene CIS-FACTORIAL HepG2 Assay for human Sterol Regulatory Element Binding (SREBP) (AID 2282962). Particulars: HepG2 Attagene cis-factorial SREBP reporter, mRNA; actives raise or lower the signal. In a few lines: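 HepG2 cells transiently transfected with multiplexed cis-element reporter units report endogenous transcription factor activity. After 24 h of chemical exposure, reporter mRNA was quantified by RT-PCR, 6-FAM labelling, HpaI digestion and capillary electrophoresis; bidirectional fits used DMSO as baseline.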

Experiment [7] deals with Signal transducer and activator of transcription 3 (Homo sapiens) (UniProt P40763). Nature of the experiment: ATG_STAT3_CIS: Attagene CIS-FACTORIAL HepG2 Assay for human Signal Transducer and Activator of Transcription 3 (STAT3) (AID 2282963). Conditions: HepG2, Attagene cis-factorial STAT3 reporter transcription; actives raise or lower the signal. A digest of the protocol:
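Endogenous STAT3-responsive cis-element activity was read in transiently transfected HepG2 cells after 24 h treatment. Reporter transcripts were quantified via RT-PCR and capillary electrophoresis, with DMSO as negative control and bidirectional curve fitting.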

The nature of experiment [8]: ATG_TA_CIS: Attagene CIS-FACTORIAL HepG2 Assay for human TA Basal Promoter (AID 2282964). Conditions: HepG2 Attagene CIS-factorial TA basal promoter reporter; actives raise or lower the signal. A digest of the protocol: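 Fluorescence from labelled RT-PCR reporter fragments, separated by capillary electrophoresis, gives the signal. Cells: HepG2 transiently carrying multiple reporter units, 24 h chemical dosing. Gain or loss relative to DMSO.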

The nature of experiment [9]: ATG_PPRE_CIS: Attagene CIS-FACTORIAL HepG2 Assay for human Peroxisome Proliferator-activated Response Element (PPRE) (AID 2282958). Conditions: HepG2 PPRE cis-element reporter, Attagene transcription factor profiling; actives raise or lower the signal. A digest of the protocol:
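HepG2, transient MRTU transfection (cis promoter elements, endogenous TFs). 24 h dosing. RNA → oligo(dT) RT → PCR → 6-FAM primer extension → HpaI digest → CE. Bidirectional fit vs DMSO.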

The nature of experiment [10]: ATG_Sox_CIS: Attagene CIS-FACTORIAL HepG2 Assay for human SRY-box transcription factor (SOX) (AID 2282960). Conditions: HepG2 Attagene cis-factorial SOX reporter, mRNA; actives raise or lower the signal. A digest of the protocol:
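Endogenous factor activity in human liver HepG2 cells carrying transfected cis-regulated reporter units. RNA taken 24 h post-dose, reverse-transcribed, PCR-amplified and sized by capillary electrophoresis. Gain or loss of signal fitted relative to DMSO.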

“And” between values parts separate entries of the source, which are not always exact repeats. Identical values can stand only once. Some compounds were tested as several samples or in several runs, with calls that do not always agree. The source made the active and inactive calls. How the source made its calls: active means hit-call score of the fitted dose curve at least 0.9, where 1 is the maximum; inactive means score below 0.9.

Chain of Paired box protein Pax-6 (Homo sapiens) (P26367 whole entry, looked up): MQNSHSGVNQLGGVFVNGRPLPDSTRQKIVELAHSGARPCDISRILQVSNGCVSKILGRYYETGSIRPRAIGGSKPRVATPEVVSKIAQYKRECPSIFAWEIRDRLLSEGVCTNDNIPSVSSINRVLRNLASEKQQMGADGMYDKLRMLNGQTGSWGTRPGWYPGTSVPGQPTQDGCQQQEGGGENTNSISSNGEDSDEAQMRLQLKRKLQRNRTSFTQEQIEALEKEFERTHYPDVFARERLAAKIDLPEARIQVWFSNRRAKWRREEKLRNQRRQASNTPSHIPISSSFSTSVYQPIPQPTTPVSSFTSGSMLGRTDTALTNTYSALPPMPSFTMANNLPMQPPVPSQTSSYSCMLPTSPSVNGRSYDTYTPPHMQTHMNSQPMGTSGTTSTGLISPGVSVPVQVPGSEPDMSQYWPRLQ
Chain of Transcription factor Sp1 (Homo sapiens) (P08047 whole entry, looked up): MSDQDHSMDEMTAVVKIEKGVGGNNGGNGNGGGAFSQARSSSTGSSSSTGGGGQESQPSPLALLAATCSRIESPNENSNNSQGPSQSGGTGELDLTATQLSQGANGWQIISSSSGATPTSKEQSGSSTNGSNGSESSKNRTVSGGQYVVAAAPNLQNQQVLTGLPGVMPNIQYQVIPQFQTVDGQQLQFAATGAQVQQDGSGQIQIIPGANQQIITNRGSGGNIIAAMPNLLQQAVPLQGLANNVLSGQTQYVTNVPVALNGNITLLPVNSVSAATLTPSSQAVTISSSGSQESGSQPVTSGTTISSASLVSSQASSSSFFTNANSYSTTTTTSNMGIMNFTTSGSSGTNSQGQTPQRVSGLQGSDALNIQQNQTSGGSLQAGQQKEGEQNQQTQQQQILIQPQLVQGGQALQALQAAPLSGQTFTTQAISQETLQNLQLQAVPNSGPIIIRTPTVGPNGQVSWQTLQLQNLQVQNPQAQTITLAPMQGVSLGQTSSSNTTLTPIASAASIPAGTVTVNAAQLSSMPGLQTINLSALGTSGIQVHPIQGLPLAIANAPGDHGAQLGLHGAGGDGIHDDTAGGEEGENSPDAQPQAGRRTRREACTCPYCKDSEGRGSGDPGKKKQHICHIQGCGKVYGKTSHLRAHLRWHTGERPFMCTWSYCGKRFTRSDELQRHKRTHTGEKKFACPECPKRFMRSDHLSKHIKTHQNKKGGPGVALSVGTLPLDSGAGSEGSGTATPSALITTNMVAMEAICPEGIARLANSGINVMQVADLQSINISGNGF
Chain of Signal transducer and activator of transcription 3 (Homo sapiens) (P40763 whole entry, looked up): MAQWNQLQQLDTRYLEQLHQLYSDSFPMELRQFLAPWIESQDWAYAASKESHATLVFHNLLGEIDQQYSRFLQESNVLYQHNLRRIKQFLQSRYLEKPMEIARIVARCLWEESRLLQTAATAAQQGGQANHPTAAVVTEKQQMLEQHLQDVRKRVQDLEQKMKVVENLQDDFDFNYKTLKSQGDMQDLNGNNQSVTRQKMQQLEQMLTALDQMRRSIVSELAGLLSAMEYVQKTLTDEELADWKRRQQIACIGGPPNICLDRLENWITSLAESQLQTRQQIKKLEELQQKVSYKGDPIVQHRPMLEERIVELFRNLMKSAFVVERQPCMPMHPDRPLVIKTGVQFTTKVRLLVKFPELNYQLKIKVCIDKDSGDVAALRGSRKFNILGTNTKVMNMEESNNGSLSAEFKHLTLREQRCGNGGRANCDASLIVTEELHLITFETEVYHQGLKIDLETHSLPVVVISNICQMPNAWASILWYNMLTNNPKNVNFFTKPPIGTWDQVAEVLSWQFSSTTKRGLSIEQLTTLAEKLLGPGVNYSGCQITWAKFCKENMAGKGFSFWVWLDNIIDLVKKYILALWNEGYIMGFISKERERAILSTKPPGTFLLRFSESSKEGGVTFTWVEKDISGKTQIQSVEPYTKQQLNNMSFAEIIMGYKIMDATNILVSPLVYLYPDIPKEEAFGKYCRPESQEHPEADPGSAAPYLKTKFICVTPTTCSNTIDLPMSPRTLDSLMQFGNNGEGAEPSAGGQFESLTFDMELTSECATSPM

Take `CC#C[C@]1(O)CC[C@H]2[C@@H]3CCC4=CC(=O)CCC4=C3[C@@H](c3ccc(N(C)C)cc3)C[C@@]21C`: the AC50 (in general, the concentration giving half of the maximal activity seen) in experiment [1] was 11.5 µM (active) and 4.77 µM (active) and 13 µM (active); in [2], 11.6 µM (active) [middle of 4 runs]; in experiment [3], 1.03 µM (active) [middle of 4 runs]; in experiment [4] it was 6.68 µM (active) [middle of 4 runs]; in [5], 122 µM (active) and 27.5 µM (active); in [6] it was 23.9 µM (active) and 91.2 µM (active) and 31.7 µM (active). Moreover, the AC50 in experiment [8] was 9.11 µM (active) and 8.72 µM (active) and 27.2 µM (active). Besides, the result in experiment [1], in experiment [5], in experiment [6], in experiment [7] and in experiment [8] was inactive.
In the case of `O=c1c(-c2ccc(O)cc2)coc2cc(O)ccc12`, the result in [1], in experiment [2], in experiment [3], in [9], in experiment [4] and in experiment [5] was inactive. The compound was called inactive in experiment [6], in [7] and in experiment [8]. Also, the AC50 is 42 µM (active) and 52.3 µM (active) in experiment [9]; 38.8 µM (active) in experiment [5]; 47.5 µM (active) and 91.4 µM (active) in experiment [6].
On to `C#C[C@]1(O)CC[C@H]2[C@@H]3CCC4=CC(=O)CC[C@@H]4[C@H]3CC[C@@]21C`, for which the result in experiment [1], in experiment [2], in [9], in [4], in [5] and in [6] was inactive. In addition, the compound was classed as inactive in [7] and in experiment [8]. The AC50 in experiment [3] is 26.9 µM (active) [middle of 4 runs].
As to `O=[N+]([O-])c1ccc(O)cc1`, the outcome in [1], in experiment [2], in experiment [3], in experiment [9], in [10] and in experiment [6] was inactive. Further, the call in experiment [7] and in experiment [8] was inactive.
With `CCC(C)(C)C1CCC(O)CC1` (stereo not drawn), the outcome in [1], in experiment [2], in experiment [9], in [5], in experiment [6] and in experiment [7] was inactive. Also, the call in experiment [8] was inactive. The AC50 in experiment [3] is 21.9 µM (active) [middle of 4 runs].
Turning to `CC(O)C(=O)O` (stereo not drawn), the result in experiment [1], in [2], in [3], in experiment [4], in experiment [6] and in [7] was inactive. Further, the compound was called inactive in experiment [8].
On to `CCCCCCCC(=O)O`, for which the outcome in experiment [1], in experiment [2], in [3], in experiment [4], in experiment [10] and in [6] was inactive. Also, the compound was called inactive in [7] and in [8].
On to `C=C(C)C(=O)OCCC(F)(F)C(F)(F)C(F)(F)C(F)(F)C(F)(F)C(F)(F)F`, for which the outcome in [1], in experiment [2], in [3], in experiment [4], in experiment [10] and in experiment [5] was inactive. In addition, the result in [6], in experiment [7] and in experiment [8] was inactive.
For the compound `COC(=O)CCCCC(=O)OC`, the result in experiment [2], in experiment [3], in experiment [9], in experiment [4], in experiment [5] and in experiment [6] was inactive. For the same compound, the compound was called inactive in experiment [7] and in experiment [8].
As for `CCCCCCCCC(=O)O`, the outcome in experiment [1], in experiment [2], in experiment [3], in [4], in [10] and in experiment [6] was inactive. Also, the call in [7] and in experiment [8] was inactive.
`CC(C)(C)c1ccc(O)c(C(C)(C)C)c1`: the result in [1], in [2], in experiment [4], in experiment [10], in [6] and in experiment [7] was inactive. Besides, the call in [8] was inactive. Moreover, the AC50 in experiment [3] was 7.21 µM (active).
As to `CN1CCC[C@H]1c1cccnc1`, the outcome in experiment [1], in [2], in experiment [3], in experiment [4], in experiment [10] and in experiment [5] was inactive. For the same compound, the outcome in experiment [6], in [7] and in experiment [8] was inactive.
For the compound `COCC(C)OCC(C)O` (stereo not drawn), the result in experiment [1], in [2], in experiment [3], in [9], in [4] and in [6] was inactive. In addition, the compound was called inactive in experiment [7] and in experiment [8].
As for `c1ccc2c(c1)Cc1ccccc1-2`, the call in experiment [2], in experiment [4], in [5], in [6], in experiment [7] and in experiment [8] was inactive. The AC50 in [3] was 72.4 µM (active).
`CCCCCCCCCCCCCCCS(=O)(=O)Oc1ccccc1`: the result in experiment [1], in experiment [2], in experiment [4], in [10], in experiment [6] and in experiment [7] was inactive. For the same compound, in experiment [8], the outcome was inactive. The AC50 in experiment [3] was 0.778 µM (active).
For the compound `Oc1cccc(O)c1`, the compound was called inactive in [2], in experiment [3], in [9], in experiment [4], in experiment [6] and in experiment [7]. In experiment [8], the call was inactive.
For `OC1CCC(C2CCCCC2)CC1` (stereo not drawn), the AC50 was 127 µM (active) in experiment [2]; 26.7 µM (active) and 25.6 µM (active) and 28.6 µM (active) in experiment [3]. The compound was classed as inactive in experiment [2], in [3], in experiment [9], in [4], in experiment [10] and in [6]. In addition, the outcome in [7] and in experiment [8] was inactive.
For the compound `CCCCOCCO`, the result in [1], in [2], in experiment [3], in experiment [9], in [4] and in experiment [6] was inactive. For the same compound, the outcome in experiment [7] and in experiment [8] was inactive.
For the compound `OCCC(F)(F)C(F)(F)C(F)(F)C(F)(F)C(F)(F)C(F)(F)C(F)(F)C(F)(F)F`, the concentration at half-maximal activity (AC50) is 52.5 µM (active) and 222 µM (active) in [1]; 43.3 µM (active) and 176 µM (active) in experiment [2]; 52.1 µM (active) and 98.7 µM (active) in experiment [3]; 25.7 µM (active) in [4]; 222 µM (active) in experiment [6]. Further, the call in [4], in [6], in experiment [7] and in experiment [8] was inactive.
